Hits are enriched below; roughly 2.2% of the tested compounds scored in any of these assays.
VLA-4 inh – inhibition in human VLA-4 binding assay, primary screen, VLA-4 allosteric modulator project, MLPCN library, flow cytometry, VLA-4 expressing cells; ligand binding flow cytometry; Integrin alpha-4 (Homo sapiens), P13612; AID 2557, 2010; actives 0.2% (n = 330,000); inhibition, % (about 7 µM as worked out from the volumes in the protocol); in the data active = inhibition above about 50%
CHT block – inhibitors of human choline transporter CHT; CHT-expressing cells, membrane potential dye, choline response; hits give low values; B-score at 10 µM; actives 0.86% (n = 310,000); AID 488975, 2010;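 active = B-score over 3 SD under the library average, and starting fluorescence ratio not unusually high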;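 note: choline stimulus applied at its EC90 after an EC20 pre-addition; B-score computed on integrated fluorescence ratio after choline addition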
Target sequence (Q9GZV3 whole entry, looked up): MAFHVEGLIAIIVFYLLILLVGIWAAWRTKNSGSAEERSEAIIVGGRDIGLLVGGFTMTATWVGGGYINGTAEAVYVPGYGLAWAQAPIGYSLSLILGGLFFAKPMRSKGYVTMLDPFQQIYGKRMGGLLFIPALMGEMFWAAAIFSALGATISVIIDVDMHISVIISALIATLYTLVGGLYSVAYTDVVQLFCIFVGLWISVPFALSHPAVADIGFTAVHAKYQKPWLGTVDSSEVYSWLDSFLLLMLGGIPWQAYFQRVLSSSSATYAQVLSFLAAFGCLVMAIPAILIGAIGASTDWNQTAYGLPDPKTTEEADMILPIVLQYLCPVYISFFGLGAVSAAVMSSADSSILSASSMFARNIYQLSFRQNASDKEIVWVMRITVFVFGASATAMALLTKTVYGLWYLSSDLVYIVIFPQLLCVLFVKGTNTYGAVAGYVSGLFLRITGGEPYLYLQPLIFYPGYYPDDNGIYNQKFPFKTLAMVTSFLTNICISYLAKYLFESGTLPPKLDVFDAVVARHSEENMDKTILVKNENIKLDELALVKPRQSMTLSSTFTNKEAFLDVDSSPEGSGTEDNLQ
HIF act – HIF pathway transcriptional activators, primary screen, cell-based, U2OS HRE-luciferase, luminescence; U2OS HRE-luciferase reporter; normalized: DMSO 0%, desferrioxamine 100%; activation, % at 7.5 µM (by protocol); actives 0.32% (n = 300,000); AID 1910, 2009;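 active = mean activation of at least 10% of the iron chelator positive control signal, with at least half of replicates also reaching 10%; inconclusive = mean and replicate majority disagree about reaching 10%; inactive = mean and most replicates under 10%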
Platelet DG rel – inhibitors of platelet dense granule secretion, primary screen, cell-based, MLPCN, human platelets; human platelet-rich plasma, SFLLRN dense granule ATP release, luminescence; AID 1663, 2009; actives 0.22% (n = 300,000); inhibition, %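 (compounds screened at 7.5 µM in platelet-rich plasma)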;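 active = mean replicate score, as percent of positive control, at or above 50; inconclusive = mean below 50 but at least one replicate at or above 50; inactive = mean and every replicate below 50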
AI-2 QS modul – Vibrio harveyi AI-2 quorum sensing modulators, primary screen, JMH597 strain, luminescence/OD600 ratio; AID 2094, 2009; Vibrio harveyi JMH597 AI-2 luminescence/OD600 ratio, 9 h; hits give low values; strain lacks LuxN and CqsS sensors; 0 = neutral-control median; activity change, % at 7.5 µM; actives 0.4% (n = 300,000); in the data active = activity change below about -75%, passing the limit was not always enough; inconclusive = no clear call, values can overlap the other calls;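 note: luminescence divided by OD600 gain over 9 h not by final OD600 alone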
CHT PAM – CHT positive allosteric modulators, primary screen, cell-based, membrane potential dye, choline EC20. CHT-expressing cells; hits give high values; LV-AA mutant CHT in HEK293 cells. B-score at 10 µM. actives 0.49% (n = 310,000);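 active = initial fluorescence not abnormally high and integrated response B-score, plate-corrected, over 3 SD above library mean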
JMH597 growth rt – Vibrio harveyi growth inhibition, confirmation, counter-screen for AI-2 quorum sensing project, JMH597 strain, OD600 absorbance; growth inhibition, % at 7.5 µM; shares compounds with AI-2 QS modul; actives 1% (n = 750); AID 2726, 2010; 9 h; lacks LuxN and CqsS sensors;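 active = every replicate shows growth inhibition above 50%; inconclusive = at least half, but not all, replicates pass that cutoff; inactive = fewer than half of replicates pass it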
BB721 lum counter – luminescence inhibition in constitutive-on V. harveyi, confirmation, counter-screen for LuxS inhibitor project, strain BB721, luminescence readout; inhibition, % at 7.5 µM; shares compounds with AI-2 QS modul; actives 95% (n = 750); Vibrio harveyi BB721 luminescence, 9 h;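 active = inhibition above about 80% in every replicate, not just on average, limit read from the data; inconclusive = at least half of replicates past the limit, but not all; inactive = fewer than half of replicates past the limit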
BB721 growth rt – growth inhibition of V. harveyi BB721, confirmation, cytotoxicity control for AI-2 quorum sensing inhibitors, strain BB721, absorbance OD600; shares compounds with AI-2 QS modul; Vibrio harveyi BB721 growth, 9 h; growth inhibition, % at 7.5 µM; actives 3% (n = 750);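 active = every replicate shows growth inhibition above 50%; inconclusive = at least half but not all replicates above 50% inhibition; inactive = under half of replicates above 50% inhibition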
AI-2 QS JMH597 – Vibrio harveyi AI-2 signaling luminescence modulation – JMH597 strain, confirmation; shares compounds with AI-2 QS modul; Vibrio harveyi JMH597 AI-2 quorum sensing luminescence, 9 h; luxN and CqsS knockout, AI-2 only; inhibition, % at 7.5 µM; actives 97% (n = 750);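 active = every replicate shows more than 75% inhibition of signal versus neutral control wells; inconclusive = half to three quarters of replicates exceed 75% inhibition; inactive = fewer than half of replicates exceed 75% inhibition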
* = called active by the depositor; i = inactive; ? = inconclusive; nt = not tested or not shown.

SMILES | VLA-4 inh | CHT block | HIF act | Platelet DG rel | AI-2 QS modul | CHT PAM | JMH597 growth rt | BB721 lum counter | BB721 growth rt | AI-2 QS JMH597
CCOC(=O)c1cccc(NC(=O)CSc2nc3ccccc3c(=O)n2CC)c1 | nt | i | 0.3 | -1.5 | 15.7 | i | nt | nt | nt | nt
COc1ccc(Cl)cc1N(CC(=O)N1CCCC1)S(C)(=O)=O | -8.3 | i | 0.2 | 12.1 | ? | i | -11.6 | -7.4 | 5.7 | -6.8
CCN(CC)c1ccc(/C=N/NC(=O)OC)c(O)c1 | 14.3 | i | nt | nt | 25.7 | i | nt | nt | nt | nt
CCC1(c2ccccc2)NC(=O)N(CC(=O)Nc2ccc(S(=O)(=O)N3CC(C)CC(C)C3)cc2)C1=O (centres undefined) | 3.3 | i | -0.2 | 0.8 | 30.4 | i | nt | nt | nt | nt
CC(=O)NC/C(C)=N\Nc1ccc([N+](=O)[O-])cc1 | -82.9 | i | 0.1 | -1.5 | -86.1* | i | 12.5 | 96.3* | 55.5* | 96.4*
O=C(Cn1c(=O)oc2cc(S(=O)(=O)N3CCCC3)ccc21)NCc1ccccn1 | -9.7 | i | 0.0 | 14.5 | -96.8* | i | 6.1 | 99.2* | -52.1 | 99.2*
COc1ccc(-c2nnc(SCC(=O)NCc3ccco3)o2)cc1 | 10.3 | i | 5.9 | 0.0 | -0.7 | i | nt | nt | nt | nt
COc1ccc(NC2CC(=O)N(c3cc([N+](=O)[O-])ccc3C)C2=O)cc1 (centres undefined) | 5.2 | i | 0.5 | 0.6 | 24.5 | i | nt | nt | nt | nt
O=c1c(Cl)c(Cl)cnn1Cc1nnc(-c2ccc(Cl)cc2)o1 | nt | nt | -7.4 | 0.8 | -91.4* | nt | -23.1 | 98.1* | 22.5 | 98.6*
CN(C)c1ccc(NC(=S)NCC2CCCO2)cc1 (centres undefined) | -6.9 | i | 0.0 | -8.6 | 14.1 | i | nt | nt | nt | nt
CNC(=S)N(Cc1cccs1)Cc1cc2ccc(OC)cc2[nH]c1=O | 0.0 | i | 0.0 | 9.7 | -2.1 | i | nt | nt | nt | nt
CSCCC(C(=O)N(C)CC(=O)Nc1cccc(F)c1)N1C(=O)c2ccccc2C1=O (centres undefined) | 4.3 | nt | nt | nt | nt | nt | nt | nt | nt | nt
CCn1cc(C(=O)N2CCN(c3ccc(C(C)=O)cc3)CC2)c2cc(OC)c(OC)cc2c1=O | 7.1 | i | -0.6 | 6.1 | nt | i | nt | nt | nt | nt
COc1cc(CN2CCCCC2C(=O)Nc2ccc(Oc3ccccc3)nc2)ccc1O (centres undefined) | 6.1 | i | 0.9 | 5.6 | 1.5 | i | nt | nt | nt | nt
Cc1ccc(CN2CCc3c(OCC(=O)Nc4cc(C)ccc4C)cccc3C2=O)cc1 | -4.0 | i | -0.3 | 6.4 | 34.6 | i | nt | nt | nt | nt
CN(C)S(=O)(=O)c1ccc(Oc2ccccc2)cc1 | 16.6 | i | 0.2 | 0.6 | -92.8* | i | -8.1 | 83.7* | -56.0 | 99.0*
c1ccc(OCCCc2nc(-c3cccnc3)no2)cc1 | 7.5 | i | 0.0 | -0.4 | -92.6* | i | 7.1 | 98.4* | -15.0 | 99.1*
Cc1ccc(CCC(=O)Nc2ccc([N+](=O)[O-])cc2)o1 | 5.9 | i | 0.0 | 3.3 | -91.3* | i | 8.6 | 97.0* | -13.5 | 97.8*
Cc1ccc2c(c1)NC(=O)c1cccnc1N2 | -4.8 | i | 1.9 | 14.3 | 16.5 | i | nt | nt | nt | nt
COc1ccc(CN(C)C(=O)c2ccc(Cl)c(S(=O)(=O)NCc3cccnc3)c2)cc1F | -4.0 | nt | nt | nt | nt | nt | nt | nt | nt | nt
O=C(CSc1nnc(-c2ccc(S(=O)(=O)N3CCCC3)cc2)o1)NCc1ccco1 | 0.7 | i | -0.7 | 12.7 | -83.4* | i | 23.1 | 84.2* | 19.4 | 89.8*
O=C(Cn1c(=O)oc2cc(S(=O)(=O)NCc3ccccc3)ccc21)NCc1ccco1 | 4.4 | i | -0.4 | 3.1 | ? | i | 5.3 | 99.8* | -47.2 | 99.9*
O=C(/C=C/c1ccc(F)cc1)NCCC1=CCCCC1 | 7.2 | i | 3.0 | 0.0 | -88.9* | i | ? | 97.1* | 25.3 | 98.4*
Cc1ccc(O)c(CNc2ccc(S(=O)(=O)Nc3nccs3)cc2)c1 | 5.0 | i | -0.4 | -1.8 | -89.1* | i | 19.3 | 93.3* | 28.0 | 95.3*
Cc1ccc(-c2cc(NC(=O)c3ccccc3[N+](=O)[O-])n[nH]2)cc1 | -2.2 | i | 0.0 | 4.9 | -95.4* | i | -2.7 | 97.2* | -24.5 | 98.4*
SMILES | VLA-4 inh | CHT block | HIF act | Platelet DG rel | AI-2 QS modul | CHT PAM | JMH597 growth rt | BB721 lum counter | BB721 growth rt | AI-2 QS JMH597
Cc1occc1C(=O)NNC(=O)COc1ccc(Br)cc1Br | -13.8 | i | 0.0 | -15.1 | 15.3 | i | nt | nt | nt | nt
O=C(O)Cn1cnc2sc3c(c2c1=O)CCCC3 | 5.1 | i | -0.4 | 0.5 | 23.7 | i | nt | nt | nt | nt
CCOc1cc(/C=C2/C(=O)ON=C2C)ccc1O | 11.0 | i | 0.4 | -6.3 | 12.4 | i | nt | nt | nt | nt
Cc1ccc(NC(=O)CCc2ccc(C)o2)cc1 | 9.3 | i | -0.9 | -3.8 | ? | i | 23.3 | 86.9* | 2.1 | 91.9*
Cc1ccccc1C(=O)Nc1ccnn1C1CCN(Cc2cnn(C(C)C)c2)CC1 | 1.0 | i | -0.1 | -1.3 | -8.9 | i | nt | nt | nt | nt
COc1cccc(Oc2cn[nH]c2-c2ccc(O)cc2O)c1 | -5.6 | i | -0.4 | -7.4 | -83.9* | i | ? | 97.6* | ? | 98.9*
CCO/C([O-])=N/c1sn[n+](C)c1C | -1.9 | i | -0.5 | -2.1 | 46.4 | i | nt | nt | nt | nt
CCOc1ccccc1NC(=O)CNS(=O)(=O)c1ccc2nc(C)sc2c1 | -1.4 | i | 0.2 | -2.5 | 24.7 | i | nt | nt | nt | nt
O=C(CCc1ccccc1)Nc1ccc(S(=O)(=O)Nc2nccs2)cc1 | 8.2 | i | -0.6 | 8.7 | -84.7* | i | 17.8 | 89.2* | 8.1 | 93.3*
Cc1ccc(NC(=O)COc2cccc(-n3cnnn3)c2)cc1S(=O)(=O)N1CCOCC1 | 4.3 | nt | nt | nt | nt | nt | nt | nt | nt | nt
COc1ccc(/C=C/C(=O)NNC(=O)C(C)Oc2ccccc2F)cc1OC (centres undefined) | 3.8 | nt | nt | nt | nt | nt | nt | nt | nt | nt
COCCCNc1nc(N)c([N+](=O)[O-])c(Nc2cc(OC)ccc2OC)n1 | 16.8 | i | -0.6 | -4.4 | 10.7 | i | nt | nt | nt | nt
